An excerpt weighted towards active compounds, which were near 1.2% of everything screened.
RecA intein inh: Mtb RecA intein splicing inhibition | P9WHJ3 | inhibition, % (concentration not given with the values) | actives 0.75% (n = 290,000) | cell-free RecA intein splicing, fluorescence; in the data active means inhibition above about 30%;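 further: 0% = vehicle wells and 100% = reference inhibitor control wells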
CCHFV vOTU inh: CCHFV vOTU protease inhibition | Pep-AMC fluorescence | inhibition, % at 11.5 µM | actives 0.55% (n = 370,000) | AID 651958; in the data active means inhibition above about 30%; further: 0% = vehicle wells with enzyme and 100% = no enzyme wells
Mtb bLac sens: beta-lactam sensitization of Mtb H37Rv; actives 0.27% (n = 330,000); M. tuberculosis H37Rv growth with meropenem, percent inhibition; inhibition, % at 25 µM;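 further: growth measured after seven days incubation then overnight dye step; 0% = bacteria only wells and 100% = bacteria with antibiotic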
Rv3671c protease: inhibitors of M. tuberculosis serine protease Rv3671c. P9WHR9. inhibition, % at 5.96 µM. actives 0.048% (n = 320,000); in the data active means inhibition above about 38%;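 further: extracellular domain of Rv3671c used as enzyme; 0% = enzyme with DMSO and 100% = no enzyme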
Mtb UGM inh: Mtb UDP-galactopyranose mutase inhibition | actives 0.06% (n = 320,000) | inhibition, % at 10 µM | purified UGM, fluorescence polarization probe displacement; in the data active means inhibition above about 10%, passing the limit was not always enough
Target sequence (P9WIQ1 whole entry, looked up): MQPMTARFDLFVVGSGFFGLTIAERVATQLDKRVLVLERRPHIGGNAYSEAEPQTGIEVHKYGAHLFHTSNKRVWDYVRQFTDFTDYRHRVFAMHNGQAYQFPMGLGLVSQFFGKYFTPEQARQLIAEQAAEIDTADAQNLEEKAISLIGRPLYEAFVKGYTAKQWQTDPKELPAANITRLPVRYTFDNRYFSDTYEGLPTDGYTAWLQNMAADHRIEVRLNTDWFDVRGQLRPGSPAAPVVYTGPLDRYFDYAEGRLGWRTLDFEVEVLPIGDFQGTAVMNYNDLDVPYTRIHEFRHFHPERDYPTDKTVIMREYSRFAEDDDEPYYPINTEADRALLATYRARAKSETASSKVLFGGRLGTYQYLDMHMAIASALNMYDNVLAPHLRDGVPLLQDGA
GFP chromophore: counter-screen GFP chromophore formation inhibition. shares compounds with RecA intein inh. cell-free GFP chromophore formation, fluorescence. EC50, µM. actives 83% (n = 2,100)
Starred values were filed as active, the others as inactive; / = not tested or not shown. Unless noted, how the calls were made is not given here.

SMILES	RecA intein inh	CCHFV vOTU inh	Mtb bLac sens	Rv3671c protease	Mtb UGM inh	GFP chromophore
CCCC(=O)OCCNc1cc(Sc2nccn2C)c2nonc2c1[N+](=O)[O-]	90.2*	27.2	100.5	-1.2	-3.1	3.88*
O=C(NC1C(=O)NNC1c1ccccc1)c1ccccc1 (stereo unspecified)	69.4*	22.3	0.0	-5.7	-2.6	25.3*
O=C(NCc1cccs1)C1CCC(CNS(=O)(=O)c2cccc3cccnc23)CC1 (stereo unspecified)	/	2.3	/	/	/	/
Cc1c(Cl)cccc1NC(=O)CSc1nnnn1C	/	1.3	4.8	-0.2	-0.6	/
COC(=O)[C@]12C[C@H](CC(=O)NCC3CCCCC3)C(=O)N(Cc3ccc(Cl)cc3Cl)C1=C[C@H](C(C)C)O[C@@H]2C1CC1	/	25.0	/	/	/	/
COc1ccc(Cn2c(NC(=O)c3ccccc3)nc(Cc3ccccc3)c2Cc2ccccc2)cc1	/	6.5	/	/	/	/
COc1cc(NC(=O)C2CCCN(S(=O)(=O)c3cccs3)C2)cc(OC)c1 (stereo unspecified)	/	-6.9	/	/	/	/
CC(C)C(=O)N1CCC(Oc2cccnc2)CC1	/	-0.7	/	/	/	/
COc1ccc2nc3cccc(OC)c3nc2c1	45.5*	5.9	17.0	-4.9	0.8	24.2*
C[C@H]1[C@@H](C(=O)N2CCCC2)Cc2nc3ccccc3nc2C[C@@H]1c1ccccc1	/	0.1	/	/	/	/
COCCn1c(N)c(C(=O)NCc2cccs2)c2nc3ccccc3nc21	62.2*	-39.7	5.5	-83.6	1.3	>38
COc1ccc(C(=O)OCCN(C)C2CN(Cc3cn(Cc4cccc(F)c4)nn3)S(=O)(=O)C2)cc1OC (stereo unspecified)	/	4.0	/	/	/	/
Cc1c(OCC(=O)Nc2cccnc2)ccc2c3c(c(=O)oc12)CCC3	93.7*	4.6	-2.5	2.7	-6.5	10.3*
COC(=O)C1=C(C)N(Cc2ccccc2)C(=NCc2cccc(C(F)(F)F)c2)N[C@H]1c1cccc(C(F)(F)F)c1	/	/	100.0	0.2	-0.3	/
CCOC(=O)CC[C@@H]1CC[C@]2(CCCN(C(=O)c3cccnc3)C2)O1	/	4.8	/	/	/	/
CCC(=O)N(CC)C1=C(O)c2ccccc2C(=O)C1=O	73.0*	11.2	-7.1	-59.8	-0.7	12*
CCCn1c(CC)nc([N+](=O)[O-])c1S(=O)(=O)c1ccccc1	46.2*	-2.9	96.8	-7.5	2.1	>38
N#C/C(=C\c1ccc(O)cc1)c1nc2ccccc2o1	27.0	2.2	3.1	-1.9	-9.5	/
CS/C(Nc1cc(Cl)ccc1Cl)=C(/C#N)C(=O)c1ccco1	64.9*	17.8	99.8	-16.2	-1.1	27.3*
Oc1ccc(Nc2nc(-c3ccc4ccccc4c3)cs2)cc1	34.2*	-4.0	92.8	4.5	2.8	20.3*
O=[N+]([O-])c1cc(S(=O)(=O)C(F)(F)F)ccc1Sc1nc2ccccc2[nH]1	81.6*	12.9	94.4	-7.7	2.0	1.47*
C/C(CC(=O)Nc1ccccc1[N+](=O)[O-])=N\NC(=O)COc1ccccc1C	69.4*	0.5	-6.9	-3.1	-0.7	21.1*
O=S1(=O)c2ccc(Br)cc2OCCC2CCCCN21 (stereo unspecified)	/	-5.9	/	/	/	/
CCOC(=O)C1=C(C)OC(N)=C(C#N)C1c1c(C)nn(-c2ccc(C)cc2)c1Cl (stereo unspecified)	-1.8	/	/	/	/	/
COCc1cc(N2CCN(C(=O)OC(C)(C)C)C[C@@H]2C)ccc1N1CC[C@@H](O)C1	/	4.0	/	/	/	/
SMILES	RecA intein inh	CCHFV vOTU inh	Mtb bLac sens	Rv3671c protease	Mtb UGM inh	GFP chromophore
O=C(NC1CCCCC1c1ccccc1)c1ccccc1 (stereo unspecified)	/	-15.1	/	/	/	/
COC(=O)[C@]12C[C@H](CC(=O)N3CCOCC3)C(=O)N(Cc3ccco3)C1=C[C@H](C(C)(C)C)O[C@@H]2C	/	10.2	/	/	/	/
CC(C)[C@@H](CO)N1Cc2nnn(Cc3ccccc3)c2-c2ccccc2S1(=O)=O	/	-6.0	/	/	/	/
O=c1cc(-c2ccccc2)[nH][nH]1	97.4*	9.6	9.2	-42.9	1.2	2.25*
O=C(CCl)N(c1ccccc1)c1c[nH]c2ccccc12	82.4*	0.9	99.8	-2.5	-0.3	8.33*
CCN(c1ccccc1)c1cc2ccccc2c(=O)[nH]1	65.4*	-12.8	3.2	-38.5	-2.6	31.4*
CCOC(=O)c1nnc(-c2ccccc2)nc1Sc1c(Cl)cccc1Cl	54.2*	-9.3	5.2	2.8	-2.7	37.6*

Assay outcomes: PubChem BioAssay, several laboratories
